An excerpt weighted towards active compounds, which were near 10% of everything screened.
HPGD inh = qHTS Assay for Inhibitors of HPGD (15-Hydroxyprostaglandin Dehydrogenase) | 15-hydroxyprostaglandin dehydrogenase [NAD(+)] (Homo sapiens), P15428 | purified HPGD, NADH fluorescence kinetic, PGE2 substrate | Potency, µM, without a hit: top-dose activity change, negative = inhibition, usual class: inhibitors | hit rate 4.3% among 150,000; further: potency means the concentration at half of the fitted maximal effect
Target sequence (P15428 whole entry, looked up): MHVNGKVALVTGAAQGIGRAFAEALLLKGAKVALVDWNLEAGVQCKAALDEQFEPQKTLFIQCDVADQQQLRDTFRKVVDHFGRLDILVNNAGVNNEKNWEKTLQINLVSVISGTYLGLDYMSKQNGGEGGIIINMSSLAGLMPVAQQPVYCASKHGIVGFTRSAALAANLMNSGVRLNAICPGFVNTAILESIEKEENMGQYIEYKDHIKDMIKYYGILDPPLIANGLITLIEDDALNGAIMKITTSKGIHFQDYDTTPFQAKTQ
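20 nM HPGD preincubated 15 min at room temperature with compound in 50 mM Tris-HCl pH 8, 0.01% Tween 20. Started with 1 mM NAD+ and 30 uM prostaglandin E2; NADH fluorescence (360/450 nm) read 5 times over 30-s intervals, last minus first.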
ALDH1A1 inh = qHTS Assay for Inhibitors of Aldehyde Dehydrogenase 1 (ALDH1A1) | Potency, µM (top dose mostly 75.3 µM), for inactives: top-dose activity, negative = inhibition, usual class: inhibitors | Purified ALDH1A1, NADH fluorescence, propionaldehyde substrate | hit rate 7.3% among 220,000;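 further: potency means the concentration at half of the fitted maximal effect; plate controls were no enzyme wells and a reference inhibitor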
Target sequence (P00352 whole entry, looked up): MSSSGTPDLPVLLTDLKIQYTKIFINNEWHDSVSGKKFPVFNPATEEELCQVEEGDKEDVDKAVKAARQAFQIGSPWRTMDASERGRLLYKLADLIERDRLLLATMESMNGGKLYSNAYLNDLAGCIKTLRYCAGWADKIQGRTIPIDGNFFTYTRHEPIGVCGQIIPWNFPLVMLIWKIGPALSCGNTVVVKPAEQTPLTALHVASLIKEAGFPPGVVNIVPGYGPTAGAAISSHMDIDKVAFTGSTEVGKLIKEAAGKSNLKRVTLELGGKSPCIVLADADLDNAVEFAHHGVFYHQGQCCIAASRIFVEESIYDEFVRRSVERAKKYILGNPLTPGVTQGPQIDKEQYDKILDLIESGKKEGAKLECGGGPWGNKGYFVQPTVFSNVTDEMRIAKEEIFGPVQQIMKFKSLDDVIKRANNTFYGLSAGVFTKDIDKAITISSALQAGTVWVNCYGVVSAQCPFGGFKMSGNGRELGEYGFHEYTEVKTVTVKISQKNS
Luc counter = Counterscreen for Luciferase (Kinase-Glo TM) Inhibition. Luciferin 4-monooxygenase (Photuris pensylvanica), Q27757. Kinase-Glo luciferase, ATP luminescence, 8 min. hit rate 0.28% among 200,000. Potency, µM (doses to about 38.3 µM), for inactives: at the top dose activity change, negative = inhibition, most hits filed as inhibitors; active means well fitted inhibition curve with a large enough effect; inconclusive means small, poorly fitted or top-dose-only effect; further: potency means the concentration at half of the fitted maximal effect; nearly all actives have a fitted effect of over 60% in size
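Kinase-Glo luciferase light output from ATP and luciferin was measured with 10 uM ATP, within the enzyme's linear range. Buffer: 50 mM imidazole pH 7.2, 50 mM KCl, 7 mM MgCl2, 0.01% Tween 20, 0.05% BSA; luminescence read after 8 min at ambient temperature.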
Lamin A splicing = qHTS Assay for Modulators of Lamin A Splicing; Potency, µM (highest dose often 46.1 µM), without a hit: top-dose ratio change, negative = inhibition, usual class: inhibitors; hit rate 0.01% among 200,000; HeLa LMNA splicing GFP/RFP minigene ratio, 48 h; active means well fitted inhibition curve with a large enough effect in the signal ratio, with a control signal flat, not every such curve was filed as active; inconclusive means small, poorly fitted or top-dose-only effect, or effect the other way, or a change in a side signal; the % refers to the signal ratio; further: potency means the concentration at half of the fitted maximal effect
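S3 HeLa stable clones carrying a lamin A-EGFP splicing minigene plus DsRed2 were seeded at 600 cells/well in Opti-MEM with 2% FBS, pin-dosed and incubated 48 h at 37°C. Acumen cytometry (488 nm) gave the GFP/RFP total-intensity ratio.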
PNC assembly inh = High Content Assay for Compounds that inhibit the Assembly of the Perinucleolar Compartment; AID 2417, 2010; hit rate 3.1% among 140,000; PC3M PTB-GFP, PNC prevalence imaging, 16 h; stronger effect = lower value; activity change (PNC), negative = inhibition, % at 10 µM;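 active means readout at or below -70, meaning at least 70% loss of cells showing the perinucleolar compartment, a nuclear body marking cancer cells; inconclusive means readout between -30 and a set limit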;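 further: plate controls were DMSO wells for no effect and camptothecin positive control wells for full effect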
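Read-out is percentage of cells bearing a perinucleolar compartment, from automated 20x imaging of fixed, Hoechst-stained PC3M PTB-GFP cells. Cells were seeded 4 h, then exposed 16 h to compound (23 nl of library stock) in duplicate plates.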
IMPase inh = qHTS Assay for Identifying the Cell-Membrane Permeable IMPase Inhibitors | inhibition (IP1 accumulation), % at 46.1 µM | AID 901, 2007 | 120,000 tested, under 10 active | Inositol monophosphatase 1 (Rattus norvegicus), P97697 | CHO-M1 cells, IP1 accumulation, HTRF TR-FRET ratio; active means well fitted curve in the direction sought with a large enough effect in the signal ratio, not every such curve was filed as active; inconclusive means small, poorly fitted or top-dose-only effect, or a change in a side signal; inactive means no such curve, though single readings can be large or run the other way; the % refers to the signal ratio;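 further: cells stimulated with carbachol in lithium chloride buffer; plate controls were DMSO basal wells for no effect and reference inhibitor wells for full effect; higher means more IMPase inhibition seen as more IP1 and lower FRET ratio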
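Seeded CHO-M1 cells were dosed with compound at up to 46 uM, stimulated with carbachol for 30 min, then lysed in IP-One detection reagents. Higher IP1 lowers the TR-FRET signal.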
* hit, by the source's call; ? = inconclusive; . = no result shown; ! = a repeat was not active; [ ] = dose if it differs, or a comment. Unless noted, the call rests on the fitted dose curve; in most records, active means well fitted inhibition curve with a large enough effect (not every such curve was filed as active); inconclusive means small, poorly fitted or top-dose-only effect, or another doubt; inactive means no such curve, though single readings can be large or run the other way. Unless noted, on the % scale 0 is the no-effect control and ±100 the full control effect.

SMILES	HPGD inh	ALDH1A1 inh	Luc counter	Lamin A splicing	PNC assembly inh	IMPase inh
O=C1c2ccccc2CC[C@H]1CNCCc1ccc(O)cc1	-4%	?	0%	.	.	2
COc1cc2c(cc1OC)-c1cc3cc(OC)c(OC)cc3c(=O)n1CC2	?	?	0%	.	.	.
CN(C)S(=O)(=O)c1cccc(-n2sc3ccccc3c2=O)c1	.	0.22µM*	-7%	7%[46 µM]	.	.
O=C(O)c1ccc(CSc2nnc(-c3ccco3)o2)cc1	-19%	?	19%	7%	-2	-10
CCNC(=O)CCSc1nnc(-c2ccc(O)cc2)o1	.	.	.	.	.	2
O=C(CCCCCN1C(=O)c2ccccc2C1=O)NCc1ccco1	11µM*	-5%	-1%	2%	4	9
CCCn1c(CN(C)Cc2ccccc2)nc2c1c(=O)n(C)c(=O)n2C	-12%	-6%	1%	?	-22	-8
O=C(c1ccccc1)N1CCCc2ccccc21	-15%	-7%	1%	-9%	18	1
Cc1cc(SCC(=O)NC(=O)NCc2ccco2)nc2c(C)cccc12	-21%	22µM*	-3%	-8%	?	6
CCN(CC(=O)NCc1cccs1)C(=O)c1ccc(S(=O)(=O)N(C)C)cc1	.	-10%	6%	-6%[46 µM]	.	.
Cc1cnc(C(=O)Nc2ccc(F)cc2)cn1	-23%	32µM*	?	1%	35	6
CCCc1cc(=O)[nH]c(SCc2cccnc2)n1	20µM*	-4%	0%	-15%	410	2
N[C@H](CCC(=O)NCS(=O)(=O)O)C(=O)O	.	.	.	.	.	-2
COc1ccc(-n2nc3c(c2NC(=O)C(=O)N2CCN(C)CC2)CSC3)cc1	.	.	.	19%[46 µM]	.	.
CC(C)c1ccc(NC(=O)C2CC(=O)N=C(N)S2)cc1 (centres undefined)	-1%	18µM*	-4%	10%	-28	22
COc1ccc(NC(=S)Nc2ccccc2)c(OC)c1	.	?	2%	.	.	.
CCCc1nn(-c2cc(Cl)ccc2OC)c2c1C(=O)CCC2	-3%	-2%	1%	3%	-97*	-7
Cc1cccc(N2C(=O)/C(=C\c3ccc(OC(F)F)cc3)c3ccccc3C2=O)c1	10µM*	?	-2%	-8%	-13	-3
COc1ccc(C(=O)NCCSC2CCCCC2)cc1	-1%	3.5µM*	-1%	4%	5	.
COC(=O)c1sccc1NC(=O)C1C2C=CC(O2)C1C(=O)O (centres undefined)	1%	1%	6%	-5%	?	-5
COc1ccc(-n2nnc3c(=O)n(Cc4ccccc4C)cnc32)cc1	-3%	-1%	-1%	?	?	9
CCCOc1ccc(CC(=O)NNC(=S)Nc2ccccc2)cc1Br	?	18µM*	2%	?	0	1
O=C(Cn1c(COc2ccccc2)nc2ccccc21)Nc1cc(Cl)cc(Cl)c1	1%	4%	-2%	-12%	-100*	.
O=C(COC(=O)c1cnccn1)c1ccc2c(c1)CCCC2	-12%	28µM*	0%	14%	-2	5
Cc1ccc(Cn2cc(/C=N/Nc3ccc([N+](=O)[O-])cn3)c3ccccc32)cc1	-16%	10µM*	-1%	-3%	?	11
SMILES	HPGD inh	ALDH1A1 inh	Luc counter	Lamin A splicing	PNC assembly inh	IMPase inh
COc1ccc(CCNC(=O)COC(=O)COc2ccc(Cl)cc2)cc1OC	.	9%	-1%	-16%[46 µM]	.	.
Cc1ccc(CNC(=O)c2sc3nc4n(c(=O)c3c2C)CCCC4)cc1	.	.	.	20%[46 µM]	.	.
COc1cc2ccccc2cc1C(=O)Nc1cccc(-c2nc3cc(C)c(C)cc3o2)c1	.	.	.	.	.	-9
COc1ccc(S(=O)(=O)c2c(C)c(NS(=O)(=O)c3ccccc3)cc(C)c2O)cc1	.	8.9µM*	.	.	.	.
Cc1cccc(Cn2cnc3c(oc4ccccc43)c2=O)c1	.	.	.	21%[46 µM]	.	.
O=C(O)CCCCCNc1nc2ncn(Cc3ccccc3)c2c(=O)[nH]1	-13%	?	-2%	11%	?	2
O=C(c1ccccc1F)c1cc2c(cc1[N+](=O)[O-])OCCO2	.	11µM*	2%	16%[46 µM]	.	.
CCOC(=O)c1noc2ncn(CC(=O)Nc3ccc(C)c(F)c3)c(=O)c12	.	.	.	5%[46 µM]	.	.
O=C(O)CCN1C(=S)CSC1=S	-17%	-11%[13.5 µM]	-6%[7.66 µM]	.	.	.
CCOc1ccc(OCC)c(NS(=O)(=O)c2ccc3c(c2)n(C)c(=O)c(=O)n3C)c1	-12%	-4%	-1%	?	?	3
CCOC(=O)C1=C(C)NC(=S)NC1c1ccc(OC(=O)c2ccco2)cc1 (centres undefined)	-10%	2.2µM*	3%	-4%	37	.
CCC(C)(C)NC(=O)C(c1cccn1C)N(C(=O)Cn1nnc2ccccc21)c1ccc(OC)cc1OC (centres undefined)	-1%	11µM*	-4%	-8%	-8	16
O=C(O)c1cc(-c2cccc(Cl)c2)nc2nc(N3CCCCC3)sc12	?	?	-3%	1%	-86*	.
O=C(NC1CC(=O)N(c2ccc(Cl)cc2)C1)C1CCCCC1 (centres undefined)	.	.	.	8%[46 µM]	.	.
CN1CCN(c2ccc([N+](=O)[O-])cc2/C=N/NC(=O)c2cccc([N+](=O)[O-])c2)CC1	-17%	20µM*	1%	-7%	-1	.
COc1ccc(C(=O)N2CCC3(CCCN(Cc4cc(C(F)(F)F)cc(C(F)(F)F)c4)C3)CC2)cc1	-4%	-4%	-6%	.	.	.

Screening results (PubChem)
